# From PubChem BioAssay (NCI)
# About 83,000 compounds went through this panel and 20% of them were active in at least one assay; those are over-represented in the sample as a whole.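 Negative percent growth values reflect cell death: -40 means 40% of the cells present at the start died, and -100 means all died.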 Values without a mark were called inactive. Calls of active or inactive are those of the source. The calls were made as follows: active = growth percent below 10; inactive = the rest.
# Legend:
# Test in all cases: NCI-60 one-dose screen, 48 h (100 = growth as untreated, 0 = no growth, -100 = all killed)
# Details in all cases: 10 µM unless noted
# [1] = test system: NCI-H23 lung
# [2] = test system: NCI-H226 lung
# [3] = test system: NCI-H322M lung
# [4] = test system: HOP-62 NSCLC
# [5] = test system: NCI-H460 lung
# [6] = test system: A549/ATCC NSCLC
# [7] = test system: 786-0 renal
# [8] = test system: COLO 205 colon
# [9] = test system: DU-145 prostate
# [10] = test system: K-562 leukemia
# [11] = test system: MALME-3M melanoma
# [12] = test system: MDA-MB-231 breast
# [13] = test system: RXF 393 renal
# [14] = test system: SF-268 CNS
# [15] = test system: SF-295 CNS
# [16] = test system: SF-539 CNS
# [17] = test system: UACC-257 melanoma
# [18] = test system: M14 melanoma
Compound,growth [1],growth [2],growth [3],growth [4],growth [5],growth [6],growth [7],growth [8],growth [9],growth [10],growth [11],growth [12],growth [13],growth [14],growth [15],growth [16],growth [17],growth [18]
CC(O)CN(CCO)CCN(CCO)CC(C)O (configuration not stated),111%,99.3%,103%,110%,109%,102%,94.6%,115%,106%,107%,106%,115%,93%,107%,94.2%,94.8%,108%,106%
O=P(OCCCl)(OCCCl)C(O)c1ccccc1Cl (configuration not stated),106%,100%,97%,96.2%,115%,111%,110%,101%,112%,96.6%,96.7%,108%,125%,103%,102%,98.1%,137%,105%
O=C(Nc1ccc(-n2cc(-c3ccncc3)c(-c3ccc(Cl)c(O)c3)n2)cc1)c1ccc(Cl)c(Cl)c1,45.7%,107%,97.1%,6.9% (active),8.3% (active),43.6%,-63.5% (active),51.9%,61.8%,10.3%,43.6%,31.5%,-52.1% (active),61.1%,-50.3% (active),23.5%,58.6%,-65.8% (active)
COc1cc(-c2nn(-c3ccc(NC(=O)c4ccc(Cl)c(C(F)(F)F)c4)cc3)cc2-c2ccncc2)ccc1Cl,18.7%,55.5%,55.9%,5.59% (active),11.9%,29%,-84.5% (active),-22.4% (active),45.2%,8.48% (active),14.9%,3.94% (active),-56.3% (active),43.8%,-33.2% (active),13%,54.2%,-44.3% (active)
COc1cc(-c2nn(-c3ccc(NC(=O)Nc4cc(C(F)(F)F)cc(C(F)(F)F)c4)cc3)cc2-c2ccncc2)ccc1Cl,8.45% (active),18.4%,6.93% (active),12.2%,-20.6% (active),12.1%,-41.4% (active),-89.8% (active),16.8%,17.2%,-1.21% (active),-18.7% (active),-2.81% (active),14.1%,-34.8% (active),15.8%,-1.38% (active),4.73% (active)
COc1cc([C@@H]2c3cc4c(cc3[C@H](O)[C@H]3COC[C@@H]23)OCO4)cc(OC)c1OC,91.8%,88.8%,104%,65.4%,94.4%,98.8%,78.5%,96.7%,96.7%,39.1%,43.3%,73.8%,83.1%,80.9%,56.3%,75%,75.8%,42.4%
[N-]=[N+]=Nc1ncc(-c2ccc(C(F)(F)F)cc2)c(NC2CCCCCC2)n1,38% [100 µM],60.3% [100 µM],47.6% [100 µM],69.9% [100 µM],18.4% [100 µM],23.6% [100 µM],38.1% [100 µM],36.3% [100 µM],37.1% [100 µM],8.78% [100 µM] (active),62.3% [100 µM],42.3% [100 µM],43.5% [100 µM],38% [100 µM],-19.7% [100 µM] (active),66.2% [100 µM],27.6% [100 µM],34.7% [100 µM]
C/C(=C\c1ccc2ccccc2c1)[N+](=O)[O-],74.6%,67%,78.2%,98.7%,98.8%,97.3%,-62.9% (active),-26.9% (active),27%,5.31% (active),-58.7% (active),50.8%,-86.1% (active),21%,92.2%,15.6%,68.9%,22.4%
CCCCCCCCCCCCCCCCNC(=O)Nc1ccc(C)c(NC(=O)NCCCCCCCCCCCCCCCC)c1,111%,98.9%,108%,98%,103%,104%,118%,116%,112%,105%,89.8%,89.9%,108%,114%,114%,110%,105%,108%
CCCCCCCCCCCCOC(=N)N(C)C,107%,96.2%,95%,97%,99.8%,91.7%,96.8%,100%,112%,96.3%,88.9%,104%,112%,101%,98.4%,99.4%,92.2%,106%
COc1ccc(C2CC(=O)c3c(O)cc(OC4OC(COC5OC(C)C(O)C(O)C5O)C(O)C(O)C4O)cc3O2)cc1O (configuration not stated),105%,105%,81.7%,10.3%,110%,98.3%,100%,112%,136%,167%,96.1%,111%,111%,112%,87.8%,98.7%,95.5%,98.7%
O=c1c2c(c3ccccc3n1-c1ccccc1)NC(=S)NC2c1ccccc1 (configuration not stated),98.5%,92.1%,130%,90.5%,104%,103%,97.3%,113%,115%,101%,112%,84.7%,117%,104%,121%,94.8%,108%,98.8%
O=C(CCC(=O)N(CCO)CCO)N(CCO)CCO,108%,105%,96%,102%,116%,105%,96.4%,98.4%,107%,96%,103%,109%,113%,108%,96.4%,101%,101%,99.5%
CC(=O)/C(=C\c1c(-c2ccccc2)[nH]c2ccccc12)S(=O)(=O)c1ccccc1,-19.8% (active),23.2%,43.1%,6.39% (active),2.86% (active),19.6%,9.85% (active),12%,-18.7% (active),-53.4% (active),62.6%,4.14% (active),-28.2% (active),7.87% (active),-41.4% (active),-38.1% (active),-6.16% (active),5% (active)
Cc1ccc(NC(=O)CCl)cc1Cl,89.2%,103%,97.1%,98.9%,105%,106%,117%,122%,111%,87.3%,78.7%,89.4%,102%,103%,81.2%,108%,90.5%,104%
O=C(Nc1ccc(-n2cc(-c3ccncc3)c(-c3ccc(Cl)c(O)c3)n2)cc1)Nc1ccc(Cl)c(C(F)(F)F)c1,3.39% (active),68.2%,12%,-7.48% (active),-29.3% (active),6.06% (active),-44.8% (active),-66.5% (active),23.2%,8.1% (active),-13.6% (active),-24.8% (active),-47.8% (active),23.3%,-44.5% (active),2.77% (active),-9.1% (active),-58.6% (active)
COc1cc2cn3c4ccc(O)cc4[nH]c(=O)c3c2cc1OC,-6.02% (active),8.14% (active),1.3% (active),4.45% (active),-55.7% (active),10.6%,1.09% (active),-19.5% (active),3.02% (active),3.94% (active),1.16% (active),30.9%,26.8%,18.1%,-11% (active),5.31% (active),-10.1% (active),3.61% (active)

Compound,growth [1],growth [2],growth [3],growth [4],growth [5],growth [6],growth [7],growth [8],growth [9],growth [10],growth [11],growth [12],growth [13],growth [14],growth [15],growth [16],growth [17],growth [18]
O=c1[nH]c2cc(O)ccc2n2cc3c(F)cccc3c12,39.6%,60.8%,29.4%,21.1%,2.7% (active),22%,28.7%,66.2%,33.9%,24.3%,40.3%,52.4%,4.74% (active),19.4%,15.4%,16.6%,51.2%,25.2%
O=C(CCl)NC1c2ccccc2Oc2ccccc21,70.4%,98.1%,97.9%,75.5%,64.8%,71.7%,77.2%,103%,65.5%,45.6%,74.1%,60.7%,80.1%,64.4%,81.2%,82.4%,63.6%,77.8%
COc1ccc(C(=O)N2N=C(c3ccc(Br)cc3)CC2c2cn(-c3ccccc3)nc2-c2ccccc2)cc1 (configuration not stated),42.4%,88.9%,78%,22.6%,41.8%,22.8%,74%,26.2%,47.2%,43.4%,73.1%,61.3%,82.4%,71.9%,70.9%,92.4%,79.6%,39.1%
N#Cc1ccc(OCc2nc(N)nc(N)c2-c2ccc(Cl)c(Cl)c2)cc1,36.3%,45.8%,40.6%,9.96% (active),14.1%,7.74% (active),25.8%,45.5%,34.3%,12.6%,49.5%,50.7%,46%,33.6%,3.74% (active),22.7%,22.8%,27.6%
CC(=O)c1ccc2c(c1)c1ccccc1n2C,94.1%,84.2%,86.2%,83.2%,98.5%,96.9%,96.6%,99.8%,104%,86.7%,105%,102%,94.7%,101%,85.8%,108%,104%,106%
COc1cc(-c2nn(-c3ccc(NC(=O)c4cc(Cl)cc(Cl)c4)cc3)cc2-c2ccncc2)ccc1Cl,88%,107%,104%,56.9%,54.8%,73%,16.7%,101%,96.9%,23.4%,104%,80.9%,-17.1% (active),76.9%,-1.01% (active),60.2%,102%,62.9%
S=C(N/N=C/c1cc(Cl)cc(Cl)c1)NC12CC3CC(CC(C3)C1)C2,97.8%,79.6%,62.2%,78.2%,34.4%,45%,71%,68.8%,77.4%,79.5%,54.6%,52.6%,67.2%,64.6%,35.1%,68.9%,83%,89%
BrCCCOc1ccc(Oc2ccc(OCCCBr)cc2)cc1,109%,99.6%,123%,108%,105%,94.7%,88.9%,134%,116%,109%,117%,104%,80.8%,111%,116%,113%,90.4%,102%
COC(=O)C(N)CC(C)C (configuration not stated),107%,97.1%,106%,110%,108%,103%,96.7%,114%,101%,88.8%,95.2%,-50.4% (active),98.2%,96.8%,109%,112%,102%,92.6%
CCCCCCCCCCCC(=O)OC(C)C(=O)Nc1ccccc1 (configuration not stated),98.9%,103%,95.3%,97.4%,104%,104%,94.7%,102%,106%,97.7%,96.3%,109%,117%,102%,85.7%,98.9%,99.7%,96.9%
CCCCCCCCCCCCCCCCNC(=S)N/N=C/c1ccc(OC)cc1,103%,98.6%,108%,117%,104%,96.1%,95.3%,115%,104%,105%,103%,95.1%,92%,107%,84.9%,91.7%,99.3%,96.1%
CC(C)(C)c1ccc(OCCOC(=O)CBr)cc1,98.7%,102%,120%,99.1%,102%,105%,103%,89.1%,109%,82.8%,107%,88%,78.5%,96.3%,116%,100%,106%,95.8%
O=C(Nc1ccc(-n2cc(-c3ccncc3)c(-c3ccc(Cl)c(O)c3)n2)cc1)c1cc(Cl)cc(Cl)c1,60.3%,111%,60.4%,22.2%,14.1%,41.4%,-39% (active),72.9%,72.8%,13.9%,24.7%,24.2%,-69% (active),74.5%,-61.6% (active),26%,54.7%,-49.1% (active)
O=C(O)CS(=O)c1ccc(Cl)cc1 (configuration not stated),106%,103%,87.7%,101%,104%,103%,95.7%,107%,109%,81.8%,99.8%,118%,103%,109%,94.9%,106%,99.3%,102%
CCCCCCC(=O)C(C)C,107%,92.3%,96.5%,93.8%,113%,97.5%,94.5%,112%,106%,94.9%,89.2%,111%,101%,105%,101%,104%,92.8%,97.2%
Nc1nc(-c2cccc(Br)c2)cc(-c2cc3ccccc3oc2=O)n1,96.1%,91.5%,115%,90.9%,103%,97.2%,105%,113%,111%,104%,123%,104%,110%,100%,131%,110%,106%,103%
O=C(NCCO)C(F)(F)F,109%,111%,105%,104%,109%,98.4%,93.9%,110%,109%,105%,95.6%,107%,108%,102%,95.5%,93.5%,99.3%,101%
